Drawing on PubChem BioAssay (NCI), this text covers growth inhibition for ten compounds.

This is part of a sample that, as a whole, favours compounds with a hit. Of some 79,000 tested, about 15% had one in any assay. Values without a mark were called inactive. The source made the active and inactive calls. Rule as the data show it: active = growth inhibition above about 70%; inactive = the rest.

Test [1] is described as follows: NCI Yeast Anticancer Drug Screen. Data for the rad50 strain (AID 155).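 Also: 0% = growth of vehicle-only cultures of the same strain.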 The conditions noted are these: S. cerevisiae rad50 strain growth inhibition, hits give high values. The procedure, abridged: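 Inhibition values express reduced yeast growth in compound-treated cultures relative to vehicle-treated controls.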
Test [2] can be described thus: NCI Yeast Anticancer Drug Screen. Data for the mec2-1 strain (AID 157). The conditions noted are these: S. cerevisiae mec2-1 strain, hits give high values. The procedure, abridged: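 Growth inhibition is read against vehicle-treated controls after compound exposure of the mec2-1 yeast strain, which is defective in DNA damage repair or cell cycle control.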
The nature of test [3]: NCI Yeast Anticancer Drug Screen. Data for the sgs1 mgt1 strain (AID 161).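 Also: 0% = growth of cultures given vehicle only.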 The conditions noted are these: S. cerevisiae sgs1 mgt1 strain, hits give high values. The procedure, abridged: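 Growth of a repair-deficient yeast mutant was monitored after compound treatment and expressed as inhibition relative to vehicle-treated cultures.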
Test [4] can be described thus: NCI Yeast Anticancer Drug Screen. Data for the cln2 rad14 strain (AID 165).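 Also: 0% = growth equal to vehicle treated cultures.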 The conditions noted are these: S. cerevisiae cln2 rad14 strain, hits give high values. The procedure, abridged: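 Growth inhibition, relative to vehicle-treated controls, is the read-out. The test organism is a yeast strain with defined genetic alterations, cln2 rad14.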
A short description of test [5]: NCI Yeast Anticancer Drug Screen. Data for the bub3 strain (AID 167). Conditions: S. cerevisiae bub3 mutant strain, hits give high values. The procedure, abridged: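 Steps: expose the mutant yeast strain to compound; grow alongside vehicle-treated cultures; measure growth; express inhibition against the vehicle cultures.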
Test [6] is described as follows: NCI Yeast Anticancer Drug Screen. Data for the mlh1 rad18 strain (AID 175). The conditions noted are these: S. cerevisiae mlh1 rad18 strain growth inhibition, hits give high values. Summed up: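 Cells of a genetically altered yeast strain, deficient in DNA damage repair, were treated with compound. Their growth was then compared with that of vehicle-treated cultures to give inhibition.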

Setting [7] is: at 5.0 µM (retest, dose inferred, filed as 0.5).
Setting [8] is: at 50.0 µM (retest, dose inferred, filed as 5.0).

In the case of `NC1OC(COC(=O)c2ccccc2)C(O)C(OC(=O)c2ccccc2)C1OC(=O)c1ccccc1` (stereo not given), the growth inhibition in test [1] (setting [7]) is 0%; in test [1] (setting [8]), 97% (active); in test [1] (at 50.0 µM), 97% (active); in test [2] (setting [7]) it was 2%; in test [2] (setting [8]), 98% (active); in test [2] (at 50.0 µM), 96.8% (active). Also, the growth inhibition was 11% in test [3] (setting [7]); 98% (active) in test [3] (setting [8]); 97.7% (active) in test [3] (at 50.0 µM); 11% in test [4] (setting [7]); 97% (active) in test [4] (setting [8]); 95.3% (active) in test [4] (at 50.0 µM). In addition, the growth inhibition in test [5] (setting [7]) was -1%; in test [5] (setting [8]), 98% (active); in test [5] (at 50.0 µM), 93.8% (active); in test [6] (setting [7]), 4%; in test [6] (setting [8]) it was 97% (active); in test [6] (at 50.0 µM) it was 95.8% (active).
On to `O=c1c2ccccc2nc(-c2ccccc2)n1NC(=S)Nc1ccc(Cl)cc1[N+](=O)[O-]`, for which the growth inhibition was -3% in test [1] (setting [7]); 17% in test [1] (setting [8]); 23.1% in test [1] (at 50.0 µM); -7% in test [2] (setting [7]); 10% in test [2] (setting [8]); -1.6% in test [2] (at 50.0 µM). The growth inhibition in test [3] (setting [7]) is 4%; in test [3] (setting [8]), 15%; in test [3] (at 50.0 µM), 40.6%; in test [4] (setting [7]), 8%; in test [4] (setting [8]), 14%; in test [4] (at 50.0 µM) it was -29.4%. For the same compound, the growth inhibition in test [5] (setting [7]) was -5%; in test [5] (setting [8]), 29%; in test [5] (at 50.0 µM) it was 71.4% (active); in test [6] (setting [7]), 2%; in test [6] (setting [8]), 10%; in test [6] (at 50.0 µM) it was 25.8%.
Turning to `S=C(Nc1ccc(N=Nc2ccccc2)cc1)SCc1ccccc1`, the growth inhibition was 1% in test [1] (setting [7]); 16% in test [1] (setting [8]); 63.3% in test [1] (at 50.0 µM); 3% in test [2] (setting [7]); 25% in test [2] (setting [8]); 97.7% (active) in test [2] (at 50.0 µM). Further, the growth inhibition was 4% in test [3] (setting [7]); 28% in test [3] (setting [8]); 95.6% (active) in test [3] (at 50.0 µM); 3% in test [4] (setting [7]); 8% in test [4] (setting [8]); 89.6% (active) in test [4] (at 50.0 µM). The growth inhibition in test [5] (setting [7]) is -1%; in test [5] (setting [8]), 11%; in test [5] (at 50.0 µM), 98.5% (active); in test [6] (setting [7]), -6%; in test [6] (setting [8]), 59%; in test [6] (at 50.0 µM) it was 96% (active).
For `CC1CN(C(=S)NNC(C)c2cc3ccccc3cn2)CC(C)O1` (stereo not given), the growth inhibition in test [1] (setting [7]) was 30%; in test [1] (setting [8]), 96% (active); in test [1] (at 50.0 µM), 87% (active); in test [2] (setting [7]), 38%; in test [2] (setting [8]), 99% (active); in test [2] (at 50.0 µM) it was 89.8% (active). The growth inhibition is 26% in test [3] (setting [7]); 98% (active) in test [3] (setting [8]); 90.5% (active) in test [3] (at 50.0 µM); 15% in test [4] (setting [7]); 98% (active) in test [4] (setting [8]); 90% (active) in test [4] (at 50.0 µM). Moreover, the growth inhibition in test [5] (setting [7]) is 39%; in test [5] (setting [8]), 99% (active); in test [5] (at 50.0 µM) it was 88.2% (active); in test [6] (setting [7]) it was 39%; in test [6] (setting [8]) it was 98% (active); in test [6] (at 50.0 µM), 91.3% (active).
For `Cc1nc(Nc2ccc(Cl)cc2)sc1C(=O)NNc1ccc([N+](=O)[O-])cc1[N+](=O)[O-]`, the growth inhibition was 24% in test [1] (setting [7]); 24% in test [1] (setting [8]); 88.8% (active) in test [1] (at 50.0 µM); 9% in test [2] (setting [7]); 9% in test [2] (setting [8]); 90.2% (active) in test [2] (at 50.0 µM). In addition, the growth inhibition in test [3] (setting [7]) is -6%; in test [3] (setting [8]) it was -6%; in test [3] (at 50.0 µM), 90.5% (active); in test [4] (setting [7]) it was 9%; in test [4] (setting [8]), 9%; in test [4] (at 50.0 µM) it was 89.4% (active). The growth inhibition was 10% in test [5] (setting [7]); 10% in test [5] (setting [8]); 92.8% (active) in test [5] (at 50.0 µM); 16% in test [6] (setting [7]); 16% in test [6] (setting [8]); 89.8% (active) in test [6] (at 50.0 µM).
In the case of `O=[N+]([O-])c1cc(Cl)cc(C(c2cc(Cl)cc([N+](=O)[O-])c2O)C(Cl)(Cl)Cl)c1O`, the growth inhibition is 52% in test [1] (setting [7]); 94% (active) in test [1] (setting [8]); 97.7% (active) in test [1] (at 50.0 µM); 50% in test [2] (setting [7]); 98% (active) in test [2] (setting [8]); 98.4% (active) in test [2] (at 50.0 µM). For the same compound, the growth inhibition in test [3] (setting [7]) is 38%; in test [3] (setting [8]), 92% (active); in test [3] (at 50.0 µM), 98.1% (active); in test [4] (setting [7]), 36%; in test [4] (setting [8]) it was 96% (active); in test [4] (at 50.0 µM), 97% (active). Also, the growth inhibition in test [5] (setting [7]) was 33%; in test [5] (setting [8]) it was 96% (active); in test [5] (at 50.0 µM), 97.2% (active); in test [6] (setting [7]), 66%; in test [6] (setting [8]), 96% (active); in test [6] (at 50.0 µM), 98.3% (active).
For the compound `CCOC(=O)C(=C=Cc1cccs1)C(=O)c1ccccc1`, the growth inhibition in test [1] (setting [7]) is 16%; in test [1] (setting [8]), 84% (active); in test [1] (at 50.0 µM), 87% (active); in test [2] (setting [7]), -14%; in test [2] (setting [8]), 95% (active); in test [2] (at 50.0 µM) it was 90.5% (active). Besides, the growth inhibition was 3% in test [3] (setting [7]); 92% (active) in test [3] (setting [8]); 90.8% (active) in test [3] (at 50.0 µM); -10% in test [4] (setting [7]); 91% (active) in test [4] (setting [8]); 90.7% (active) in test [4] (at 50.0 µM). In addition, the growth inhibition is -13% in test [5] (setting [7]); 97% (active) in test [5] (setting [8]); 89.8% (active) in test [5] (at 50.0 µM); -10% in test [6] (setting [7]); 94% (active) in test [6] (setting [8]); 83.9% (active) in test [6] (at 50.0 µM).
`O=C1c2ccccc2C(=O)c2c1ccc(O)c2O`: the growth inhibition is 79% (active) in test [1] (setting [7]); 96% (active) in test [1] (setting [8]); 83.3% (active) in test [1] (at 50.0 µM); 75% (active) in test [2] (setting [7]); 94% (active) in test [2] (setting [8]); 75.8% (active) in test [2] (at 50.0 µM). The growth inhibition in test [3] (setting [7]) is 91% (active); in test [3] (setting [8]), 94% (active); in test [3] (at 50.0 µM), 81.5% (active); in test [4] (setting [7]) it was 23%; in test [4] (setting [8]), 63%; in test [4] (at 50.0 µM), 65.7%. Further, the growth inhibition in test [5] (setting [7]) was 80% (active); in test [5] (setting [8]), 93% (active); in test [5] (at 50.0 µM), 77.9% (active); in test [6] (setting [7]), 90% (active); in test [6] (setting [8]), 96% (active); in test [6] (at 50.0 µM), 79% (active).
Regarding `Cc1n[n+]([O-])c(C)cc1[N+](=O)[O-]`, the growth inhibition in test [1] (setting [7]) was 0%; in test [1] (setting [8]), 50%; in test [1] (at 50.0 µM), 93.7% (active); in test [2] (setting [7]), 4%; in test [2] (setting [8]) it was 32%; in test [2] (at 50.0 µM), 44.6%. Moreover, the growth inhibition in test [3] (setting [7]) is 17%; in test [3] (setting [8]), 87% (active); in test [3] (at 50.0 µM), 85.6% (active); in test [4] (setting [7]) it was -5%; in test [4] (setting [8]) it was 42%; in test [4] (at 50.0 µM), 76.5% (active). The growth inhibition in test [5] (setting [7]) is -8%; in test [5] (setting [8]) it was 16%; in test [5] (at 50.0 µM), 65%; in test [6] (setting [7]), 58%; in test [6] (setting [8]), 94% (active); in test [6] (at 50.0 µM) it was 92.2% (active).
For `N#CNc1nc(N)c(-c2ccc(Cl)cc2)c(C(=O)Nc2ccc(Cl)c(Cl)c2)n1`, the growth inhibition in test [1] (setting [7]) is -1%; in test [1] (setting [8]), 1%; in test [1] (at 50.0 µM), -5.15%; in test [2] (setting [7]) it was -3%; in test [2] (setting [8]), -2%; in test [2] (at 50.0 µM), 14%. The growth inhibition is -2% in test [3] (setting [7]); 4% in test [3] (setting [8]); -8% in test [3] (at 50.0 µM); -4% in test [4] (setting [7]); 1% in test [4] (setting [8]); -6.6% in test [4] (at 50.0 µM). For the same compound, the growth inhibition in test [5] (setting [7]) was -2%; in test [5] (setting [8]), 1%; in test [5] (at 50.0 µM) it was 4.2%; in test [6] (setting [7]), -1%; in test [6] (setting [8]) it was -2%; in test [6] (at 50.0 µM), -22.4%.
